# Source: article PMC7862700, “An all-to-all approach to the identification of sequence-specific readers for epigenetic DNA modifications on cytosine”
# Legend:
# Experiment in all cases: DAPPL (digital affinity profiling via proximity ligation, sequencing); 10 mM Tris-HCl pH 7.5, 50 mM NaCl, 1 mM DTT, 4% glycerol, room temperature, 30 min; GST-TFs on glutathione beads, 16-mer random dsDNA library, 0.1% formaldehyde crosslink after washing; high values mean tight binding
# FLI1 = target: T1, FLI1 (Homo sapiens, UniProt Q01543 1-452); settings: protein: recombinant; tags: N-terminal GST; dsDNA, one strand shown
# T1 sequence: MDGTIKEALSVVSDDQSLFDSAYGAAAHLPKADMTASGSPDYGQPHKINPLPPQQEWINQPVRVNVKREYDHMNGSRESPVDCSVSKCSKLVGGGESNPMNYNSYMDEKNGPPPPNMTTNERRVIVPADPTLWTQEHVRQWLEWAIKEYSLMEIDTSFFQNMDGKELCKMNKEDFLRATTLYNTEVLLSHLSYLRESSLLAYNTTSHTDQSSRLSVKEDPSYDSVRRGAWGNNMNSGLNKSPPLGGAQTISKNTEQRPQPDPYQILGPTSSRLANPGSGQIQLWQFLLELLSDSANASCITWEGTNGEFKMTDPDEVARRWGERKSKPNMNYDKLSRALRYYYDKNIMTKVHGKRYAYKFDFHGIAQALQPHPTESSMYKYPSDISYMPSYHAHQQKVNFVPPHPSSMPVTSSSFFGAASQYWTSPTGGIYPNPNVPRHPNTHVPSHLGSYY
# Procedure, shortened: (§1)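 GST fusions of human transcription factors were expressed in yeast and captured with glutathione beads. Once given DNA barcodes and pooled alongside a tag-only sample, they were incubated for 30 min at room temperature with 200 nmole of a random double-stranded 16-mer DNA library in Tris/NaCl/DTT/glycerol buffer, then washed, crosslinked (0.1% formaldehyde), proximity-ligated, PCR-amplified and sequenced on an Illumina NextSeq500. The binding signal of each hexamer is its read frequency for a factor divided by its frequency for the tag-only sample.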
# ELK1 = target: T2, ELK1 (Homo sapiens, UniProt P19419 1-428); settings: protein: recombinant; tags: N-terminal GST; dsDNA, one strand shown
# T2 sequence: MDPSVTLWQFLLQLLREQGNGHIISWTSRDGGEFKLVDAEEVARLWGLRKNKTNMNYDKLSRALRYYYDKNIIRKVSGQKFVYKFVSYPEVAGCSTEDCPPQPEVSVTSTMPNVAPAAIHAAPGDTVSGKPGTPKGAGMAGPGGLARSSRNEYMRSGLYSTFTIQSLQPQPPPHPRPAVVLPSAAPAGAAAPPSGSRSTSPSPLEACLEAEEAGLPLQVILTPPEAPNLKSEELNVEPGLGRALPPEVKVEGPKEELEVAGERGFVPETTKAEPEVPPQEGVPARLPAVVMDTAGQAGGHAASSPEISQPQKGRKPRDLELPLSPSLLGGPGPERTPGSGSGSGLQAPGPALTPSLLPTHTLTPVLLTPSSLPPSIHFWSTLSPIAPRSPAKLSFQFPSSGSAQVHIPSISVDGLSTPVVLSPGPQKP
# Procedure, shortened: as §1
# GABPA = target: T3, GABPA (Homo sapiens, UniProt Q06546 1-454); settings: protein: recombinant; tags: N-terminal GST; dsDNA, one strand shown
# T3 sequence: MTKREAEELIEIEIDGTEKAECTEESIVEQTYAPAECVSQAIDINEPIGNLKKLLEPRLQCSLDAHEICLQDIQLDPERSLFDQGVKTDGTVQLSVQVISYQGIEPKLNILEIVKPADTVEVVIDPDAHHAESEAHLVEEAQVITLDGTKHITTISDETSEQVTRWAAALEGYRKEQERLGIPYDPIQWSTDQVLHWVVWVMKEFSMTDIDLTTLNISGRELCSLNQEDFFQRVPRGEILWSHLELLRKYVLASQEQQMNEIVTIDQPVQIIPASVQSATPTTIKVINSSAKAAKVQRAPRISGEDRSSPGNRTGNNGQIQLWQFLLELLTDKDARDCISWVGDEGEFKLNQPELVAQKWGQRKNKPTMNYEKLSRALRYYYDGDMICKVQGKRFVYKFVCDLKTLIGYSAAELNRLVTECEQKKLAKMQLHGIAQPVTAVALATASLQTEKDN
# Procedure, shortened: as §1
# ERG = target: T4, ERG (Homo sapiens, UniProt P11308 1-479); settings: protein: recombinant; tags: N-terminal GST; dsDNA, one strand shown
# T4 sequence: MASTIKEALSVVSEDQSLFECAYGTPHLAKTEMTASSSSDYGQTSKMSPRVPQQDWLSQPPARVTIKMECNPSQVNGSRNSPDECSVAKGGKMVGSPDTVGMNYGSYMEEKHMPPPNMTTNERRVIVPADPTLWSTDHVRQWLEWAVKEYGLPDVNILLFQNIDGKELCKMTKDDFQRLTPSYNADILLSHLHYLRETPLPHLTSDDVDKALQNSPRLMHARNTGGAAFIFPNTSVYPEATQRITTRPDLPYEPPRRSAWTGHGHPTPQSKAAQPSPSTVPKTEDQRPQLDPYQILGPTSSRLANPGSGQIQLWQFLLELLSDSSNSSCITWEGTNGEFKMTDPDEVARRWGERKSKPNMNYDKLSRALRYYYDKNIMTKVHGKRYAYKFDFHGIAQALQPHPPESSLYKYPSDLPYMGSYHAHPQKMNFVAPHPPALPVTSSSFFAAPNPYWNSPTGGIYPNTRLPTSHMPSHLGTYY
# Procedure, shortened: as §1
# ELF1 = ELF1 (Homo sapiens, UniProt P32519 1-619); settings: protein: recombinant; tags: N-terminal GST; dsDNA, one strand shown
# Sequence of ELF1 (P32519 whole entry): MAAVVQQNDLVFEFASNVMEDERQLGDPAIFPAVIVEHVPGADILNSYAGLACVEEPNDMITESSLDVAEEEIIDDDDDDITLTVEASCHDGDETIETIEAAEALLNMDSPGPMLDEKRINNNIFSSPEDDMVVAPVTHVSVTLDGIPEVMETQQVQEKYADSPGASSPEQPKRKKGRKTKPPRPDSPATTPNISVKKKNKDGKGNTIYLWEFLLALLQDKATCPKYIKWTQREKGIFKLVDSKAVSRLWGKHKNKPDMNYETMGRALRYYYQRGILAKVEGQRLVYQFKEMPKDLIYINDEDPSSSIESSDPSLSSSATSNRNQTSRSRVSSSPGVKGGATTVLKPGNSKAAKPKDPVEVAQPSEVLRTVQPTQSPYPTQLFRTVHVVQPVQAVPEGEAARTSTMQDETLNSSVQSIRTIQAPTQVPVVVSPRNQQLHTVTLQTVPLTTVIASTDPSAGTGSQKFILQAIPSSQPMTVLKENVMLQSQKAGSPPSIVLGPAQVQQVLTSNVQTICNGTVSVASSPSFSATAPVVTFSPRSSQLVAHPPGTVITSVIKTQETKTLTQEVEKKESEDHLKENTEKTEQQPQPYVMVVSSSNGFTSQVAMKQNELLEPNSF
# Procedure, shortened: as §1
# EHF = target: T5, EHF (Homo sapiens, UniProt Q9NZC4 1-300); settings: protein: recombinant; tags: N-terminal GST; dsDNA, one strand shown
# T5 sequence: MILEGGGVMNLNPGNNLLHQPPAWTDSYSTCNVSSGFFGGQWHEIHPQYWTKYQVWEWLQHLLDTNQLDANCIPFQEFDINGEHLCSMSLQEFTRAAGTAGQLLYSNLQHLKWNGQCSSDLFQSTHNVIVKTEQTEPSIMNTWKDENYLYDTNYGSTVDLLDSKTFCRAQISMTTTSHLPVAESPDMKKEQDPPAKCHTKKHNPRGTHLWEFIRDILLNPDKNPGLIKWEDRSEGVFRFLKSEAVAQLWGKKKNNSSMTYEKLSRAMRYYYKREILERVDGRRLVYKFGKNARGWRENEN
# Procedure, shortened: as §1
# SPI1 = SPI1 (Homo sapiens, UniProt P17947 1-270); settings: protein: recombinant; tags: N-terminal GST; dsDNA, one strand shown
# Procedure, shortened: as §1
# SPIB = SPIB (Homo sapiens, UniProt Q01892 1-262); settings: protein: recombinant; tags: N-terminal GST; dsDNA, one strand shown
# Sequence of SPIB (Q01892 whole entry): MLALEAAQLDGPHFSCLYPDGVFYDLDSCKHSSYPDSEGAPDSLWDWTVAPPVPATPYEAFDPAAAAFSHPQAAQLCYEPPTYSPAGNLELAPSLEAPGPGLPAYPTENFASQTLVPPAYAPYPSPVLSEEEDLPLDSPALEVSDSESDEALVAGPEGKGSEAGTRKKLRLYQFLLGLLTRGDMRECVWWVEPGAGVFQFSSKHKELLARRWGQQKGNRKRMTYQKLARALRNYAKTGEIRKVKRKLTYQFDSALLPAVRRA
# Procedure, shortened: as §1
# ELK3 = target: T6, ELK3 (Homo sapiens, UniProt P41970 1-407); settings: protein: recombinant; tags: N-terminal GST; dsDNA, one strand shown
# T6 sequence: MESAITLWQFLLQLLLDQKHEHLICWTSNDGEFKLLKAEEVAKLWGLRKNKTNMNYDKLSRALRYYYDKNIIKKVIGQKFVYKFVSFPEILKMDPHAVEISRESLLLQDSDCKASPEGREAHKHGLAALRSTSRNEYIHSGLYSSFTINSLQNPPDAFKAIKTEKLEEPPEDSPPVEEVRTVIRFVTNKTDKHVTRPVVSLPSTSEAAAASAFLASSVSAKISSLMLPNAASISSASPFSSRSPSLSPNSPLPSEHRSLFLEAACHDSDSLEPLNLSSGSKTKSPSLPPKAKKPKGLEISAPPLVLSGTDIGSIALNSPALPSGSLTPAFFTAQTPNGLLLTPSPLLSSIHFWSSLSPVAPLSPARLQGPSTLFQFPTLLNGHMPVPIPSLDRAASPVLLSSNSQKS
# Procedure, shortened: as §1
# FEV = target: T7, FEV (Homo sapiens, UniProt Q99581 1-238); settings: protein: recombinant; tags: N-terminal GST; dsDNA, one strand shown
# T7 sequence: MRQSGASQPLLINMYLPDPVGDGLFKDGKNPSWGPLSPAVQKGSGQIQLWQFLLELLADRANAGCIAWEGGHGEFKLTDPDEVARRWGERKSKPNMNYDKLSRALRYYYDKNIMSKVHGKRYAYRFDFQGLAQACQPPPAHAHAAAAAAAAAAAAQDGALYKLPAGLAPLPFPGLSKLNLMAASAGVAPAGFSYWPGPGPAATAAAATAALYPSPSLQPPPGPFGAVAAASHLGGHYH
# Procedure, shortened: as §1
# ETV5 = ETV5 (Homo sapiens, UniProt P41161 1-510); settings: protein: recombinant; tags: N-terminal GST; dsDNA, one strand shown
# Sequence of ETV5 (P41161 whole entry): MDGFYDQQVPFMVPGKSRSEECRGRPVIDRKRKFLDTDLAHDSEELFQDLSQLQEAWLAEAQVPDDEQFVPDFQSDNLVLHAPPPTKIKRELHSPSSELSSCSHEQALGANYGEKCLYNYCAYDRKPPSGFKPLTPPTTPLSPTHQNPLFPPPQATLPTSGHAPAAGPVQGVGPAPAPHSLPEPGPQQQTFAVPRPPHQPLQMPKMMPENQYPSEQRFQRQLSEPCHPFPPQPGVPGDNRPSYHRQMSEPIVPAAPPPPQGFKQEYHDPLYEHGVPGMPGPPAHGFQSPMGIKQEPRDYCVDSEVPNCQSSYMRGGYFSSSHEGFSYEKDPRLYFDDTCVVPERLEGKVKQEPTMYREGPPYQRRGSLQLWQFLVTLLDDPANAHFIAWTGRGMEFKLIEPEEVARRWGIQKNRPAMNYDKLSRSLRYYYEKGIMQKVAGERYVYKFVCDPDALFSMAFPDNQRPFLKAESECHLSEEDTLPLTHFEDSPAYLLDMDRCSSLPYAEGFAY
# Procedure, shortened: as §1
# HSF1 = HSF1 (Homo sapiens, UniProt Q00613 1-529); settings: protein: recombinant; tags: N-terminal GST; chain copies: 3; dsDNA, one strand shown
# Sequence of HSF1 (Q00613 whole entry): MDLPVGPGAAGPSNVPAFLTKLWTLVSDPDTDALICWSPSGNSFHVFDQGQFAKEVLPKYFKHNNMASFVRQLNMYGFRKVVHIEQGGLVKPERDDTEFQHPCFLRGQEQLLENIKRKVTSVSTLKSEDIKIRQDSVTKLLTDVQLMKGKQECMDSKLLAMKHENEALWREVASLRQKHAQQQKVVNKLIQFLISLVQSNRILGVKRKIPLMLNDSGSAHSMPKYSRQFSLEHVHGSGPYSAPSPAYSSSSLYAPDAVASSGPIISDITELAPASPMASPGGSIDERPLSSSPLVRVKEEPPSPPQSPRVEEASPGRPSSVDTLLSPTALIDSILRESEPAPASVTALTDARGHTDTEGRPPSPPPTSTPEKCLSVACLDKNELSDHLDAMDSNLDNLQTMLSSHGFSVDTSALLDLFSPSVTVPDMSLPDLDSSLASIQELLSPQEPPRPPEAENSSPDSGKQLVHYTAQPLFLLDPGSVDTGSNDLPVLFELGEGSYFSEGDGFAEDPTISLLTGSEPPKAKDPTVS
# Procedure, shortened: as §1
# SPIC = target: T8, SPIC (Homo sapiens, UniProt Q8N5J4 1-248); settings: protein: recombinant; tags: N-terminal GST; dsDNA, one strand shown
# T8 sequence: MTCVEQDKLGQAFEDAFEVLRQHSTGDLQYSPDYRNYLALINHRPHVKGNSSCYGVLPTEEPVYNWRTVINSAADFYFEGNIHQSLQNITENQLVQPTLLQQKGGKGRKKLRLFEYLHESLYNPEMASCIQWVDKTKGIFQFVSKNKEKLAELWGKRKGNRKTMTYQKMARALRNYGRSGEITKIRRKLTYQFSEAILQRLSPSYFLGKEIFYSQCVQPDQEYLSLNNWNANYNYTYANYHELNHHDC
# Procedure, shortened: as §1
# ELF4 = ELF4 (Homo sapiens, UniProt Q99607 1-663); settings: protein: recombinant; tags: N-terminal GST; dsDNA, one strand shown
# Sequence of ELF4 (Q99607 whole entry): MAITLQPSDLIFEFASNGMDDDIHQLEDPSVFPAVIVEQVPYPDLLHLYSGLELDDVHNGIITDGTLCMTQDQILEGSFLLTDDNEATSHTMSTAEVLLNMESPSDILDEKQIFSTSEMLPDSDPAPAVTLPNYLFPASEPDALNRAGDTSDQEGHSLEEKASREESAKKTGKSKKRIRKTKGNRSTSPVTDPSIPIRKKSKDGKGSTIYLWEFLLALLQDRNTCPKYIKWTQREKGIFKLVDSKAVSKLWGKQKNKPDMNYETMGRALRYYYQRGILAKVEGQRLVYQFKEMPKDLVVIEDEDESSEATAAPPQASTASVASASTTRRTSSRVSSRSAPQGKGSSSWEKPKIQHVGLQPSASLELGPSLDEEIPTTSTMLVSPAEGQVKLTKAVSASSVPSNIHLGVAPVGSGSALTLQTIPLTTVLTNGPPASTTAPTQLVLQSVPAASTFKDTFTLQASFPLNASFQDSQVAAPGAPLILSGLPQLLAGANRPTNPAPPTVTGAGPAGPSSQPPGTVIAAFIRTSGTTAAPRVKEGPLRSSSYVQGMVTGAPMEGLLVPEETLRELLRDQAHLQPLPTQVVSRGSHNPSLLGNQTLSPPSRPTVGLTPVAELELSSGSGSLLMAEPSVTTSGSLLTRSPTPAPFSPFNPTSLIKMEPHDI
# Procedure, shortened: as §1
# ELK4 = target: T9, ELK4 (Homo sapiens, UniProt P28324-2 1-405); settings: protein: recombinant; tags: N-terminal GST; dsDNA, one strand shown
# T9 sequence: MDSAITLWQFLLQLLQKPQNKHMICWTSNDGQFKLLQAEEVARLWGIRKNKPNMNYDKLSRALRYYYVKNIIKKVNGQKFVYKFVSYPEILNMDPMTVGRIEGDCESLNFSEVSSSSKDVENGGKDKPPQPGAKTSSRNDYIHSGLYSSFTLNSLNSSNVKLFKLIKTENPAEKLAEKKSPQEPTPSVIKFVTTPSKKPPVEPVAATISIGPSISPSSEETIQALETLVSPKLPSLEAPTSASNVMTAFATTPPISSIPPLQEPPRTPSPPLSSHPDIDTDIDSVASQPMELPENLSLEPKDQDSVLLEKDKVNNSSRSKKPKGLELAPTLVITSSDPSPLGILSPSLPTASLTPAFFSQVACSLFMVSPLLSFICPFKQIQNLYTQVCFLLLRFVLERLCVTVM
# Procedure, shortened: as §1
# ETV2 = target: T10, ETV2 (Homo sapiens, UniProt O00321 1-342); settings: protein: recombinant; tags: N-terminal GST; dsDNA, one strand shown
# T10 sequence: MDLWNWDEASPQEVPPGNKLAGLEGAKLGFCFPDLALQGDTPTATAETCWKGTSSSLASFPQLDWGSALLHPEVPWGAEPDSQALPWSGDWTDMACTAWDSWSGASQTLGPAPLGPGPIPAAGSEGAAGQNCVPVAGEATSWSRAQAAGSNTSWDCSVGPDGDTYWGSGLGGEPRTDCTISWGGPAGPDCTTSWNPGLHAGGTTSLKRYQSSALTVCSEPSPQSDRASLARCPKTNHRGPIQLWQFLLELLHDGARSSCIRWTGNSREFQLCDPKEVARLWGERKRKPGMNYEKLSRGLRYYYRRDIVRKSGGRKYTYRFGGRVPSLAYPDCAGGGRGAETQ
# Procedure, shortened: as §1
# ELF3 = target: T11, ELF3 (Homo sapiens, UniProt P78545 1-371); settings: protein: recombinant; tags: N-terminal GST; dsDNA, one strand shown
# T11 sequence: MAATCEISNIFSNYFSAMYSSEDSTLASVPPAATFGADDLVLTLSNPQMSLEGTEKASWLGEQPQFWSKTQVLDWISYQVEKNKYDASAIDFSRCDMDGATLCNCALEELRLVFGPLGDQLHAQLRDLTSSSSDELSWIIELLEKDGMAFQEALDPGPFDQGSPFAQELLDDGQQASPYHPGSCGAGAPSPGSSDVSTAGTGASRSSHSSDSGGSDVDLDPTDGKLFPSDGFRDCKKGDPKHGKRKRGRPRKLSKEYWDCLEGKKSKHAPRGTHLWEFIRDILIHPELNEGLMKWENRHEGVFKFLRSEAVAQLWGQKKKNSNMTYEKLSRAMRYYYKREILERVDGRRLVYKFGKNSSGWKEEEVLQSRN
# Procedure, shortened: as §1
# CRX = CRX (Homo sapiens, UniProt O43186 1-299); settings: protein: recombinant; tags: N-terminal GST; dsDNA, one strand shown
# Sequence of CRX (O43186 whole entry): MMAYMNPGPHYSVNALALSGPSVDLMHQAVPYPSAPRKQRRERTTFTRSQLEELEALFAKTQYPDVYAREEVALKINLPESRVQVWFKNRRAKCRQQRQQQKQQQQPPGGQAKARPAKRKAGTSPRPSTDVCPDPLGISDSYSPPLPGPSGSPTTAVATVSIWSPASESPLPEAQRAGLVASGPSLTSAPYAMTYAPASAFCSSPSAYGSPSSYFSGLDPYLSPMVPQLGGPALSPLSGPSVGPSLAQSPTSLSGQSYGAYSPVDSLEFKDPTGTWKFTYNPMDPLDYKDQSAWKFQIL
# Procedure, shortened: as §1
# ETV1 = ETV1 (Homo sapiens, UniProt P50549 1-477); settings: protein: recombinant; tags: N-terminal GST; dsDNA, one strand shown
# Sequence of ETV1 (P50549 whole entry): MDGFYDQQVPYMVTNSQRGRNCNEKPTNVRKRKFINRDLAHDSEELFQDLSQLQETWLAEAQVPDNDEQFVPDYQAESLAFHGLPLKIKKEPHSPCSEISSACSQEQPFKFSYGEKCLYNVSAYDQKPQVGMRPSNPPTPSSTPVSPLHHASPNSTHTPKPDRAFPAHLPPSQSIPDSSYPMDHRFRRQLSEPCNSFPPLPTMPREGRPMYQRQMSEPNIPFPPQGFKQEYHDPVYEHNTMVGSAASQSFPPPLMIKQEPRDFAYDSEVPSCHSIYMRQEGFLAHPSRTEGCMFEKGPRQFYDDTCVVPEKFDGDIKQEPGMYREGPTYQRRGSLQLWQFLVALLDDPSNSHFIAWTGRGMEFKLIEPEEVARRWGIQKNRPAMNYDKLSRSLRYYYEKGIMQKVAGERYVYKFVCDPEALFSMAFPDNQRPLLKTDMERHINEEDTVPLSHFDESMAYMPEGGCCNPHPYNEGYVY
# Procedure, shortened: as §1
sequence,measurement,setting,value
ACGTTA,binding signal,FLI1,"1.11 fold enrichment (6-mer frequency, TF over GST control)"
same,binding signal,ELK1,"1.14 fold enrichment (6-mer frequency, TF over GST control)"
same,binding signal,GABPA,"1.11 fold enrichment (6-mer frequency, TF over GST control)"
same,binding signal,ERG,"1.21 fold enrichment (6-mer frequency, TF over GST control)"
same,binding signal,ELF1,"1.19 fold enrichment (6-mer frequency, TF over GST control)"
same,binding signal,EHF,"1.11 fold enrichment (6-mer frequency, TF over GST control)"
same,binding signal,SPI1,"1.19 fold enrichment (6-mer frequency, TF over GST control)"
same,binding signal,SPIB,"1.06 fold enrichment (6-mer frequency, TF over GST control)"
same,binding signal,ELK3,"1.3 fold enrichment (6-mer frequency, TF over GST control)"
same,binding signal,FEV,"1.13 fold enrichment (6-mer frequency, TF over GST control)"
same,binding signal,ETV5,"1.11 fold enrichment (6-mer frequency, TF over GST control)"
same,binding signal,HSF1,"1.04 fold enrichment (6-mer frequency, TF over GST control)"
same,binding signal,SPIC,"1.18 fold enrichment (6-mer frequency, TF over GST control)"
same,binding signal,ELF4,"1.11 fold enrichment (6-mer frequency, TF over GST control)"
same,binding signal,ELK4,"1.03 fold enrichment (6-mer frequency, TF over GST control)"
same,binding signal,ETV2,"1.28 fold enrichment (6-mer frequency, TF over GST control)"
same,binding signal,ELF3,"1.09 fold enrichment (6-mer frequency, TF over GST control)"
same,binding signal,CRX,"1.17 fold enrichment (6-mer frequency, TF over GST control)"
same,binding signal,ETV1,"1.05 fold enrichment (6-mer frequency, TF over GST control)"
